For ten molecules, AC50 results are on record in PMC6792352, “Limited Chemical Structural Diversity Found to Modulate Thyroid Hormone Receptor in the Tox21 Chemical Library” (Environmental Health Perspectives, 2019).

Where a name gives a salt, the structure may show the parent alone.

The assay has as its system thyroid hormone receptor (endogenous TRα and TRβ). On the set-up: species or system GH3-TRE-Luc (rat pituitary); GH3-TRE-Luc luciferase reporter, antagonist mode against 1 nM T3, loss of signal, qHTS. The note with it: read-out: Average AC50 (uM) GH3-TRE-Antag, antagonist mode, 1 nM T3, no GH3 cytotoxicity hit.
As usually defined, the AC50 is the concentration giving half of the maximal activity seen. Take `CC(=O)OCC(=O)[C@H]1CC[C@H]2[C@@H]3CCC4=CC(=O)CC[C@]4(C)[C@H]3CC[C@]12C` [Deoxycorticosterone acetate]: the AC50 turned out to be 25.2 µM.

Consider `CCCC[C@H](CC)COC(=O)/C=C/c1ccc(OC)cc1` [Octinoxate], for which the AC50 was greater than 50 µM.

With `O=C(c1ccccc1)c1ccc(O)cc1O` [2,4-Dihydroxybenzophenone], the AC50 worked out at 87 µM.

Regarding `CN(C)[C@@H]1C(O)=C(C(N)=O)C(=O)[C@@]2(O)C(O)=C3C(=O)c4c(O)ccc(Cl)c4[C@@](C)(O)[C@H]3C[C@@H]12` [Chlortetracycline hydrochloride], the AC50 was greater than 20 µM.

For the molecule `CC[C@@H]1/C=C(\C)C[C@H](C)C[C@H](OC)[C@H]2O[C@@](O)(C(=O)C(=O)N3CCCC[C@H]3C(=O)O[C@H](/C(C)=C/[C@@H]3CC[C@H](Cl)[C@H](OC)C3)[C@H](C)[C@@H](O)CC1=O)[C@H](C)C[C@@H]2OC` [Pimecrolimus], the AC50 came out at 16 µM.

Regarding `Cc1cc(O)c2c(c1)C(=O)c1cccc(O)c1C2=O` [Chrysophanic acid], the AC50 came to 40.7 µM.

For `C#C[C@]1(OC(C)=O)CC[C@H]2[C@@H]3CCC4=CC(=O)CC[C@@H]4[C@H]3CC[C@@]21C` [Norethindrone acetate], the AC50 came out at 10 µM.

For `Cc1ccccc1C(=O)Nc1ccc(C(=O)N2CCCC(O)c3cc(Cl)ccc32)c(C)c1` (stereo not shown) [Tolvaptan], the AC50 was found to be 21.9 µM.

As for `NNc1ccc(C(=O)O)cc1` [4-Hydrazinobenzoic acid hydrochloride], the AC50 turned out to be 84.8 µM.

On to `Nc1nc(N)c2nc(-c3ccccc3)c(N)nc2n1` [Triamterene], for which the AC50 was 39.2 µM.
